# Experimental data from PubChem BioAssay (NCI).
# About 79,000 compounds went through this panel and 15% of them were active in at least one assay; those are over-represented in the sample as a whole. Values without a mark were called inactive. Active and inactive are the calls of the source. Rule as the data show it: active = growth inhibition above about 70%; inactive = the rest.
# How the values were obtained:
# [1] = NCI Yeast Anticancer Drug Screen. Data for the wt1 strain (AID 149);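 also: 0% = growth of vehicle-treated wt1 cultures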; details: S. cerevisiae wt1 strain (SPY 50644) growth inhibition, active compounds read high
# Outline: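 Compounds are added to wt1 yeast cultures. Growth is then measured. Inhibition is expressed relative to vehicle-treated controls.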
# [2] = NCI Yeast Anticancer Drug Screen. Data for the rad50EPP+ strain (AID 151);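 also: 0% = growth of vehicle-treated control cultures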; details: S. cerevisiae rad50 mutant strain, active compounds read high
# Outline: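 rad50EPP+ yeast treated with test compounds. Readout: growth vs vehicle control.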
# [3] = NCI Yeast Anticancer Drug Screen. Data for the rad50 strain (AID 155);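 also: 0% = growth of vehicle-only cultures of the same strain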; details: S. cerevisiae rad50 strain growth inhibition, active compounds read high
# Outline: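 Inhibition values express reduced yeast growth in compound-treated cultures relative to vehicle-treated controls.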
# [4] = NCI Yeast Anticancer Drug Screen. Data for the mec2-1 strain (AID 157); details: S. cerevisiae mec2-1 strain, active compounds read high
# Outline: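 Growth inhibition is read against vehicle-treated controls after compound exposure of the mec2-1 yeast strain, which is defective in DNA damage repair or cell cycle control.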
# [5] = NCI Yeast Anticancer Drug Screen. Data for the rad14 strain (AID 159);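 also: 0% = growth of vehicle-treated control cultures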; details: S. cerevisiae rad14 strain growth inhibition, active compounds read high
# Outline: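 A mutant yeast strain defective in DNA damage repair is treated with compound; inhibition of its growth is scored against untreated, vehicle-exposed cultures.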
# [6] = NCI Yeast Anticancer Drug Screen. Data for the sgs1 mgt1 strain (AID 161);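 also: 0% = growth of cultures given vehicle only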; details: S. cerevisiae sgs1 mgt1 strain, active compounds read high
# Outline: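 Compounds are added to genetically altered yeast, and growth is compared with cultures given vehicle alone to give percent inhibition.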
# [7] = NCI Yeast Anticancer Drug Screen. Data for the CLN2oe strain (AID 163);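 also: 0% = growth of vehicle-only control cultures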; details: S. cerevisiae CLN2oe strain, active compounds read high
# Outline: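 Compound-treated yeast; growth vs vehicle ctrl = % inhibition. Genetically altered strain (cell-cycle control).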
# [8] = NCI Yeast Anticancer Drug Screen. Data for the bub3 strain (AID 167); details: S. cerevisiae bub3 mutant strain, active compounds read high
# Outline: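 Steps: expose the mutant yeast strain to compound; grow alongside vehicle-treated cultures; measure growth; express inhibition against the vehicle cultures.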
# [9] = NCI Yeast Anticancer Drug Screen. Data for the wt2 strain (AID 169);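 also: 0% = growth of vehicle-treated yeast cultures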; details: S. cerevisiae wt2 strain growth inhibition, active compounds read high
# Outline: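 Compound exposure of yeast; growth compared with vehicle controls; inhibition reported.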
# [10] = NCI Yeast Anticancer Drug Screen. Data for the mlh1 strain (AID 171);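 also: 0% = growth of vehicle-treated control cultures of the same strain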; details: S. cerevisiae mlh1 strain growth inhibition, active compounds read high
# Outline: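 Compounds are applied to a genetically altered yeast strain, and its growth is compared with that of vehicle-treated cultures to give percent inhibition.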
# [11] = NCI Yeast Anticancer Drug Screen. Data for the sgs1 strain (AID 173);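 also: 0% = growth of vehicle-only control cultures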; details: S. cerevisiae sgs1 mutant, active compounds read high
# Outline: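 Compounds applied to genetically altered yeast; growth compared with vehicle-treated cultures to give % inhibition.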
# [12] = NCI Yeast Anticancer Drug Screen. Data for the mlh1 rad18 strain (AID 175); details: S. cerevisiae mlh1 rad18 strain growth inhibition, active compounds read high
# Outline: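 Cells of a genetically altered yeast strain, deficient in DNA damage repair, were treated with compound. Their growth was then compared with that of vehicle-treated cultures to give inhibition.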
# [13] = NCI Yeast Anticancer Drug Screen. Data for the rad18 strain (AID 177); details: S. cerevisiae rad18 mutant growth inhibition, active compounds read high
# Outline: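 Compounds are applied to a repair-deficient yeast strain, and growth is compared with that of vehicle-treated cultures to give percent inhibition.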
# [14] = at 5.0 µM (retest, dose inferred, filed as 0.5)
# [15] = at 50.0 µM (retest, dose inferred, filed as 5.0)
compound,measurement,setting,value
OC1C#CCSCC#C/C=C\1 (stereo not given),growth inhibition,[1]; at 1.2 µM,9%
same,growth inhibition,[1]; at 3.7 µM,3%
same,growth inhibition,[1]; at 11.0 µM,14%
same,growth inhibition,[1]; at 33.0 µM,55%
same,growth inhibition,[1]; at 100.0 µM,97% (active)
same,growth inhibition,[2]; at 1.2 µM,-22%
same,growth inhibition,[2]; at 3.7 µM,15%
same,growth inhibition,[2]; at 11.0 µM,13%
same,growth inhibition,[2]; at 33.0 µM,23%
same,growth inhibition,[2]; at 100.0 µM,86% (active)
same,growth inhibition,[3]; at 1.2 µM,-24%
same,growth inhibition,[3]; at 3.7 µM,-17%
same,growth inhibition,[3]; [14],53%
same,growth inhibition,[3]; at 11.0 µM,34%
same,growth inhibition,[3]; at 33.0 µM,65%
same,growth inhibition,[3]; [15],100% (active)
same,growth inhibition,[3]; at 50.0 µM,81.3% (active)
same,growth inhibition,[3]; at 100.0 µM,97% (active)
same,growth inhibition,[4]; at 1.2 µM,1%
same,growth inhibition,[4]; at 3.7 µM,18%
same,growth inhibition,[4]; [14],62%
same,growth inhibition,[4]; at 11.0 µM,14%
same,growth inhibition,[4]; at 33.0 µM,54%
same,growth inhibition,[4]; [15],100% (active)
same,growth inhibition,[4]; at 50.0 µM,78.4% (active)
same,growth inhibition,[4]; at 100.0 µM,97% (active)
same,growth inhibition,[5]; at 1.2 µM,4%
same,growth inhibition,[5]; at 3.7 µM,6%
same,growth inhibition,[5]; at 11.0 µM,12%
same,growth inhibition,[5]; at 33.0 µM,51%
same,growth inhibition,[5]; at 100.0 µM,98% (active)
same,growth inhibition,[6]; [14],-4%
same,growth inhibition,[6]; [15],96% (active)
same,growth inhibition,[6]; at 50.0 µM,70.4% (active)
same,growth inhibition,[7]; at 1.2 µM,-22%
same,growth inhibition,[7]; at 3.7 µM,3%
same,growth inhibition,[7]; at 11.0 µM,-15%
same,growth inhibition,[7]; at 33.0 µM,-3%
same,growth inhibition,[7]; at 100.0 µM,77% (active)
same,growth inhibition,[8]; at 1.2 µM,-8%
same,growth inhibition,[8]; at 3.7 µM,-16%
same,growth inhibition,[8]; [14],16%
same,growth inhibition,[8]; at 11.0 µM,17%
same,growth inhibition,[8]; at 33.0 µM,-10%
same,growth inhibition,[8]; [15],97% (active)
same,growth inhibition,[8]; at 50.0 µM,84.2% (active)
same,growth inhibition,[8]; at 100.0 µM,96% (active)
same,growth inhibition,[9]; at 1.2 µM,-21%
same,growth inhibition,[9]; at 3.7 µM,-17%
same,growth inhibition,[9]; at 11.0 µM,6%
same,growth inhibition,[9]; at 33.0 µM,-9%
same,growth inhibition,[9]; at 100.0 µM,95% (active)
same,growth inhibition,[10]; at 1.2 µM,-1%
same,growth inhibition,[10]; at 3.7 µM,4%
same,growth inhibition,[10]; at 11.0 µM,15%
same,growth inhibition,[10]; at 33.0 µM,46%
same,growth inhibition,[10]; at 100.0 µM,96% (active)
same,growth inhibition,[11]; at 1.2 µM,20%
same,growth inhibition,[11]; at 3.7 µM,11%
same,growth inhibition,[11]; at 11.0 µM,27%
same,growth inhibition,[11]; at 33.0 µM,67%
same,growth inhibition,[11]; at 100.0 µM,97% (active)
same,growth inhibition,[12]; [14],62%
same,growth inhibition,[12]; [15],100% (active)
same,growth inhibition,[12]; at 50.0 µM,79.2% (active)
same,growth inhibition,[13]; at 1.2 µM,-27%
same,growth inhibition,[13]; at 3.7 µM,-21%
same,growth inhibition,[13]; at 11.0 µM,4%
same,growth inhibition,[13]; at 33.0 µM,49%
same,growth inhibition,[13]; at 100.0 µM,92% (active)
